# Rows were chosen to be rich in hits. Some 6.1% of all compounds tested hit in one or more screens of this group.
# ERG-DNA inh: blocks human ERG Ets domain binding to DNA; Potency, µM (top dose mostly 76.9 µM), for the others: at the top dose FP activity, negative = inhibition, usual class: inhibitors; AID 624246; fluorescence polarization, His-ERG Ets domain / labelled DNA; hit rate 0.028% among 370,000; P11308; active = well fitted inhibition curve with a large enough effect in the polarisation, with a control signal flat; inconclusive = small, poorly fitted or top-dose-only effect, or effect the other way, or a change in a side signal; inactive = no such curve, though single readings can be large or run the other way; the % refers to the polarisation;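 also: polarization taken with two DNA probes labelled with fluorescein and Texas red; potency is read from the fitted curve at half-maximal effect; % of control where 0% means no effect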
# Target sequence (P11308 whole entry, looked up, the tested form may be a part): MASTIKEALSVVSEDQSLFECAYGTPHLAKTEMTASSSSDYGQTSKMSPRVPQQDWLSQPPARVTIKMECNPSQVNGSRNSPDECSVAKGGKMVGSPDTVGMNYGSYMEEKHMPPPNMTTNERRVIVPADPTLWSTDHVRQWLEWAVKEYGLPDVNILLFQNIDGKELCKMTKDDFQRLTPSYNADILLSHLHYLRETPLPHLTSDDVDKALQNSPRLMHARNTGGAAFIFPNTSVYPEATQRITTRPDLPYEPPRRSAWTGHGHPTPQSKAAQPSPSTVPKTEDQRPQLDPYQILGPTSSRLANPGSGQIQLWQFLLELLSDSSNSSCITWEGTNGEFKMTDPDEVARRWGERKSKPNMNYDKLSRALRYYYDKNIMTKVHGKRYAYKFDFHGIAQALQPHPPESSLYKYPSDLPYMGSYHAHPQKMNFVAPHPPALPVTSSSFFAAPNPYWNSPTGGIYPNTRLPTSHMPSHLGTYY
#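 His-tagged ERG Ets domain (1 uM in the protein solution; 300mM KCl, 50mM Tris-HCl, 1mM EDTA, 1mM DTT, pH 7.5) received compound, then a probe mix of 5 nM fluorescein-DNA and 100nM Texas-615-DNA. Fluorescence polarization was read for both dyes.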
# D1 PAM: potentiators of human D1 dopamine receptor; P21728; HEK293 TREx D1 cells, calcium flux, dopamine EC20 potentiation; potentiation, % at 10 µM; hit rate 0.036% among 360,000; AID 504651; in the data active = potentiation above about 30%; also: 0% is about no effect
# D3 ag: agonists of human D3 dopamine receptor; D3R DiscoveRx beta-arrestin cells, luminescence, 90 min; max activation, %; hit rate 0.58% among 410,000; AID 652048; in the data active = max activation above about 30%; also: 0% is about no effect
#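 Agonist-mode cell screen: cells plated at 1500/well and incubated overnight at 37 °C, then exposed to library compounds for 90 min at 37 °C. Detection reagent was added for 30–60 min at room temperature, and luminescence was read.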
# D3 antag: antagonists of human D3 dopamine receptor; P35462; D3R cells, DiscoveRx beta-arrestin luminescence, antagonist mode; hits give low values; max response, negative = inhibition, %; hit rate 2.5% among 360,000; in the data active = max response below about -50%; inconclusive = no clear call, values can overlap the other calls; also: % is scaled to controls: 0 for no effect and ±100 for the full control effect
#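 Cells plated overnight at 1500 cells/well, then exposed to library compounds with dopamine controls for 90 minutes at 37 degrees C. DiscoveRx reagent added for 30–60 minutes at room temperature; luminescence read, quantitative HTS format.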
# D1 ag: human D1 receptor agonism; AID 504660; P21728; HEK293 T-REx D1 cells, calcium flux, agonist mode; hit rate 1% among 360,000; activation, % at 2 µM; in the data active = activation above about 30%; also: 0% is about no effect
#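 Tetracycline-induced HEK293 TREx D1 cells, force-coupled to calcium signalling, were dye-loaded with a no-wash calcium kit. Compound was pin-added after a 10 s baseline. Fluorescence was read kinetically at 1 cycle/s for 180 s, with calcium rises flagged as agonism.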
# D1 antag: antagonists of human D1 dopamine receptor. HEK293 TREx D1 cells, calcium flux, dopamine EC80; hits give low values. activity change, negative = inhibition, % at 10 µM. hit rate 3.2% among 360,000; in the data active = activity change below about -30%; also: % is scaled to controls: 0 for no effect and ±100 for the full control effect
#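 HEK293 T-REx cells expressing inducible, force-coupled D1 receptor; no-wash Ca dye, 30–90 min RT. Cmpd → 180 s read at 1 Hz → EC80 DA → 180 s read.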
# An asterisk follows results filed as active; ? = inconclusive; . = not tested or not shown; ! = a repeat was not active.
SMILES,ERG-DNA inh,D1 PAM,D3 ag,D3 antag,D1 ag,D1 antag
Nc1nc(-c2ccccc2)c(-c2ccc([N+](=O)[O-])cc2)s1,14.6%,-3.6,6.7,18.5,71.3*,-4.0
O=C(Nc1ccc(Cl)cc1F)c1cc(S(=O)(=O)NCc2ccc3c(c2)OCO3)ccc1F,14.1%,-1.6,-4.9,.,-2.1,-3.5
N#Cc1ccc(OCC(O)CN2CCN(C(c3ccccc3)c3ccccc3)CC2)cc1 (stereo unspecified),-0.3%,19.8,-24.2,-54.1*,5.0,2.8
CCCCN(CC)Cc1ccc(CNC(=S)Nc2cccc(F)c2)o1,-2.7%,-9.1,-16.3,-25.1,34.0*,-0.5
CCOc1cccc(CN2CCN(c3cccc(C(F)(F)F)c3)CC2)c1O,1.6%,-4.5,-60.3,-95.8*,2.9,2.5
Cc1c(C)c2ccc(Oc3ccc([N+](=O)[O-])cc3C(F)(F)F)c(C)c2oc1=O,4.9%,-3.5,2.7,5.8,2.7,-33.3*
Cc1cc(C)c2nc(C)cc(N/N=C/c3ccc(O)cc3)c2c1,4.6%,-4.5,-18.4,?,8.9,-2.0
COC(=O)NC(=S)Nc1ccc(Oc2ccc(Cl)cc2)c(Cl)c1,.,-5.2,-57.2,?,6.1,-35.4*
NC(=O)CC(NC(=O)Cc1cccc2ccccc12)c1ccc(NC2CCCCCCC2)c([N+](=O)[O-])c1 (stereo unspecified),1.7%,6.6,-34.7,-61.2*,3.4,12.1
CCC1Nc2ncnc(N3CCCCC3)c2N(Cc2ccc(Br)cc2)C1=O (stereo unspecified),-0.4%,-0.7,-20.9,-53.3*,0.1,-21.7
COc1ccccc1CNS(=O)(=O)c1c(C(=O)N2CCC(C)CC2)c(C)n(C)c1C,-1.8%,-0.1,-10.4,.,0.1,-7.3
COC(=O)c1ccccc1OC(=O)c1cc[n+]([O-])cc1,-0.1%,30.8*,-0.9,-4.8,6.7,9.2
NS(=O)(=O)c1ccc(CCNC(=O)c2ccc(Cl)c(S(=O)(=O)NCc3ccco3)c2)cc1,0.7%,.,2.0,5.5,.,.
COc1ccc(C2C(C#N)=C(N)Oc3cc(C)n(Cc4ccncc4)c(=O)c32)cc1 (stereo unspecified),0.9%,-1.8,6.0,-5.2,0.5,-34.6*
COCCCNCCOCCOc1ccc(C)cc1Br,-5.0%,-8.6,-25.6,?,6.6,5.1
S=c1[nH]nc(-c2ccco2)n1-c1cccc2ccccc12,-6.3%,1.4,1.1,-74.4*,-2.4,21.2
COc1ccc(C)c2sc(N(CCN(C)C)C(=O)/C=C/c3cccs3)nc12,2.8%,-3.5,-17.6,-54.5*,12.1,-4.3
COc1ccc(NC(=O)CN(C)C(=O)COc2ccccc2Cc2ccccc2)cc1,14.6%,-4.3,-23.0,-6.9,5.1,-11.0
CC(C)NC(=O)N(C)C[C@H]1Oc2ccc(NC(=O)C3CCCCC3)cc2C(=O)N([C@H](C)CO)C[C@@H]1C,9.8%,.,7.7,0.0,.,.
O=[N+]([O-])c1ccc(Cl)cc1C=NNc1ccccn1,-3.8%,.,0.1,-7.0,.,.
CN(C)c1ccc(-c2nc(-c3ccccn3)no2)cc1[N+](=O)[O-],-2.2%,-2.5,3.0,.,9.5,-38.6*
COc1cccc(/C=N/NC(=O)c2cc(-c3ccccn3)nc3ccccc23)c1O,7.9%,-5.7,2.5,5.1,1.3,4.4
COCCOC(=O)c1c(NC(=O)CNc2ccc(C)c(F)c2)sc(C(N)=O)c1C,-0.2%,1.2,27.8,4.8,2.7,6.9
CCc1ccc(NC(=O)c2cc3sc(Cl)cc3n2C)cc1,3.2%,-5.2,-17.3,.,2.7,-42.7*
Cc1c(Br)cc(C(=O)OC2CCN(C)CC2)c(C)c1C,-0.1%,-6.0,-20.7,-88.0*,2.7,-8.9
SMILES,ERG-DNA inh,D1 PAM,D3 ag,D3 antag,D1 ag,D1 antag
O=C(NCC1(O)CCCCC1)C1CCC(=O)N(CCc2ccccc2)C1 (stereo unspecified),-3.8%,-0.5,-1.4,-3.1,4.0,-11.1
CNC(=O)C(=O)NCCC1CCCCN1S(=O)(=O)c1cccs1 (stereo unspecified),0.0%,0.6,-7.7,-24.3,1.6,-4.9
Cc1cc2nc(N3C(=O)CNC3=S)sc2cc1C,-2.1%,-0.6,-10.9,-66.9*,1.4,-10.7
CCn1c(Oc2cccc(Br)c2)nc2c1c(=O)n(C)c(=O)n2C,-4.9%,-4.8,0.7,6.6,2.5,-6.9
COc1cc2c(cc1OC)C1Cc3ccc(OC)c(OC)c3CN1CC2 (stereo unspecified),-5.3%,-14.0,-13.9,?,0.1,-74.3*
COc1ccnc(Oc2ccccc2)c1C#N,-14.4%,-2.9,-12.7,-6.8,0.7,4.8
Cc1ccc(S(=O)(=O)n2nc(-c3ccc(Cl)cc3)nc2NCc2ccc(F)cc2)cc1,-6.6%,1.7,-14.0,.,10.5,-48.0*
CCCCC(=O)Nc1cccc(NC(=O)c2ccccc2Br)c1,-1.1%,-9.5,1.4,-61.1*,-0.3,0.4
Cc1cccc(NC(=O)CSc2nc3ccccc3nc2N2CCCCC2)c1,3.2%,-3.9,4.9,10.7,3.9,30.1
CN(NC(=O)Nc1ccc(Cl)cc1)c1ncc(C(F)(F)F)cc1Cl,-15.0%,.,-10.5,?,.,.
COc1ccc(CNS(=O)(=O)c2ccc(C3CNC(=O)C3)cc2)cc1 (stereo unspecified),.,1.5,3.3,-142.0*,-2.1,8.0
CCOC(=O)c1c(NC(=O)Cc2ccccc2)sc2c1CCN(CC)C2,-0.2%,-8.6,-14.5,-64.2*,18.6,6.3
CCOc1ccc(NC(=O)c2ccc3c(c2)S(=O)(=O)N=C2CCCCCN23)cc1,.,.,-3.4,-6.4,.,.
c1ccc(CN2OCC3Cn4c(nc5ccccc54)C32)cc1 (stereo unspecified),-3.6%,-3.0,14.7,2.1,1.9,32.6
COC(=O)N/N=C/c1ccccc1,-3.4%,-2.2,42.0*,7.5,0.6,-22.9
CCCN1C2CCCC1CC(NC(=S)Nc1cccc(C)c1)C2 (stereo unspecified),-1.8%,-10.9,2.8,6.5,0.7,2.6
CC(=O)c1cccc(NC(=S)NC(=O)c2ccccc2Cl)c1,-3.8%,-2.9,-5.1,-20.3,6.3,-30.7*
Fc1cccc(NC(=S)NCC(c2cccnc2)N2CCOCC2)c1 (stereo unspecified),5.8%,7.1,-8.1,-15.4,1.0,0.6
CN1CCN(c2ccc(CNS(=O)(=O)c3ccccc3)cc2)CC1,-6.5%,-1.7,-25.5,-19.9,4.2,-34.7*
